In the library only some 9.3% were active in any assay of this set; here they are far more common.
Vaccinia mCherry = inhibitors of vaccinia virus infection (mCherry reporter signal); Potency, µM (doses to about 36.5 µM), inactives show top-dose activity change, negative = inhibition, hits mostly inhibitors; Vaccinia virus mCherry reporter infection, fluorescence; AID 720579; 310,000 tested, 0.63% active; calls by dose curve; tested in A549 cells; note: potency is the fitted concentration of half-maximal effect; nearly all actives have a fitted effect of over 35% in size
Vaccinia Venus = inhibitors of vaccinia virus (Venus reporter) | 330,000 tested, 0.46% active | Potency, µM (top dose mostly 36.5 µM), for inactives: top-dose activity change, negative = inhibition, hits mostly inhibitors | Vaccinia virus Venus reporter expression, fluorescence; calls by dose curve; tested in A549 cells; note: potency is the fitted concentration of half-maximal effect; nearly all actives have a fitted effect of over 30% in size
Sm TGR inh = blocks Schistosoma mansoni thioredoxin glutathione reductase | Potency, µM (highest dose often 114 µM), inactives show at the highest dose activity change, negative = inhibition, usual class: inhibitors | Q962Y6 | 360,000 tested, 3% active | AID 485364 | purified TGR, DTNB reduction, TNB absorbance 405 nm; note: potency is the fitted concentration of half-maximal effect; nearly all actives have a fitted effect of over 60% in size
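TGR 20 nM + NADPH 100 uM (dispensed conc.), cpd preinc 15 min RT; start with NADPH (500 uM addition) then DTNB (15 mM addition). Kinetic TNB absorbance, 405 nm filter. Four-parameter Hill fit across titration.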
FMDV antiviral = blocks foot and mouth disease virus; FMDV antiviral cell-based qHTS; Potency, µM (top dose mostly 57.9 µM), without a hit: top-dose activity change, negative = inhibition, actives largely listed as inhibitors; 410,000 tested, 1.2% active; calls by dose curve; tested in HEK293T cells; note: read-out not given here; potency is the fitted concentration of half-maximal effect; nearly all actives have a fitted effect of over 45% in size
HCMV inh = inhibitors of human cytomegalovirus | activity change, negative = inhibition, % at 57.5 µM | HFF cells, HCMV-luciferase reporter, 72 h; active compounds read low | 410,000 tested, 4.5% active; in the data active = activity change below about -60%; inconclusive = no clear call, values can overlap the other calls; inactive = above about -39%
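Two compound doses tested in HFFs infected with HCMV-luciferase, MOI 1 PFU/cell, 72 h at 37C. Lysate luminescence read with OneGlo; data normalized against buffer-only and 10uM Salinomycin inhibitor controls.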
HCV inh = blocks hepatitis C virus; Huh7.5.1 HCVcc-Cre infection, luciferase reporter, 44 h; Potency, µM (titrated, usually from 41.8 µM), inactives show at the top dose activity change, negative = inhibition, usual class: inhibitors; 340,000 tested, 3.4% active; AID 651820; note: potency is the fitted concentration of half-maximal effect
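Seed cells (1,000/well) for 4 h; treat with compound and infect with HCVcc-Cre, moi about 0.5. Incubate 44 h, then detect luciferase activity.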
Starred values were filed as active, the others as inactive; i = inactive; ? = inconclusive; · = not tested or not shown; [ ] = remark or other dose. Unless noted, calls come from the whole dose curve; as a rule, active = well fitted curve in the direction sought with a large enough effect; inconclusive = small, poorly fitted or top-dose-only effect, or another doubt; inactive = no such curve, though single readings can be large; an effect the other way counts as inactive or inconclusive. % is set by controls: 0 for no effect and ±100 for the full control effect.

SMILES | Vaccinia mCherry | Vaccinia Venus | Sm TGR inh | FMDV antiviral | HCMV inh | HCV inh
COc1ccc(C2CC(=O)N3CN(c4ccccc4F)CSC3=C2C#N)cc1OC (centres undefined) | -22% | -10% | ? | -14% | -5 | 14%
Cc1cc(Nc2ccccc2O)nc(C)n1 | -2% | -4% | -4% | 12% | -1 | ·
COc1cc(-c2nc(SCC(=O)Nc3ccc4c(c3)OCO4)c(-c3ccccc3)[nH]2)cc(OC)c1OC | -16% | -15% | -5% | 3% | ? | ·
Cc1ccc(NC(=O)CS(=O)CC(=O)NC23CC4CC(CC(C4)C2)C3)cc1 (centres undefined) | -3% | -7% | -1% | 0% | 8 | 15%
Cc1ccc(Cl)cc1N1CCN(CCN)CC1 | ? | -21% | -4% | 20% | 1 | 10µM*
Cc1cc(C)c2nc(SCC(=O)N3CC(=O)Nc4ccccc43)c(C#N)cc2c1 | ? | ? | -2% | ? | -88* | 7.9µM*
Cc1cc(C)nc(/N=C(\N)Nc2ccc(C(C)C)cc2)n1 | -16%[7.34 µM] | -17%[7.34 µM] | -13% | 14µM* | -63* | 11µM*
COc1ccc(OC)c(NC(=O)c2nnn(CC(=O)Nc3ccc(C(C)C)cc3)c2N)c1 | -17%[7.34 µM] | -11%[7.34 µM] | 4% | -13% | -63* | ·
COc1ccc2c(c1)CC(N1CCN(C)CC1)c1cc(OC)ccc1S2 (centres undefined) | ? | ? | · | ? | -64* | ?
N#CCc1ccc(NC(=O)c2ccc(S(=O)(=O)N3CCCC3)cc2)cc1 | -28% | -7% | 0% | -5% | -17 | 14µM*
CCC(=O)N/C(N)=N/c1nc(C)c2cc(C)c(C)cc2n1 | ? | ? | -9% | -15% | -8 | ?
CCOC(=O)N1CCN(C(=O)C2CCN(Cc3ccc(O)c(OCC)c3)CC2)CC1 | -23% | -7% | 32µM* | -16% | -25 | 1%
CC1=CC(=O)C(C(C)C)=C/C1=N/OS(=O)(=O)c1ccccc1 | · | · | 25µM* | 25µM* | -89* | 6.3µM*
COC1=C(OC)C(=O)c2ccccc2C1=O | -16% | -13% | · | · | · | ·
Cc1ccc(CN2CCNC(=O)C2CC(=O)O)o1 (centres undefined) | i | -18% | 45µM* | 2% | -5 | -4%
CC(=O)N1CCN(Cc2nc3cc(NC(=O)c4cccc(Br)c4)ccc3n2C)CC1 | i[7.34 µM] | -11%[7.34 µM] | -3% | ? | -73* | 18µM*
C/C(=N\Nc1nc(-c2ccccn2)nc2ccccc12)c1ccc(F)cc1 | · | · | -3% | -8% | · | 4.5µM*
COC(=O)c1ccccc1NC(=O)C1CCCN(c2ncnc3onc(C)c23)C1 (centres undefined) | -8% | -7% | 0% | ? | -5 | ·
Cc1cccc(C)c1Nc1cn[nH]c1 | 7% | 9% | · | -8% | -10 | ·
Cc1cc(C)c2sc(N(CCCN(C)C)C(=O)c3ccc(S(=O)(=O)N4CCc5ccccc5C4)cc3)nc2c1 | · | · | -10% | · | · | ?
O=C(O)CC/C(=N\Nc1ccc([N+](=O)[O-])cc1S(=O)(=O)N1CCOCC1)c1cccs1 | 15% | -1% | 40µM* | 20% | -23 | -26%
CC(C)c1ccc(/C=N/N2CCN(c3ccccn3)CC2)cc1 | -4% | -4% | 16% | -4% | -63* | -5%
Cc1ccccc1N=Nc1c(N)n[nH]c1N | · | · | -11% | 40% | 15 | -14%
Cc1cccc(C2NC(=O)c3c(sc(C)c3C)N2)c1O (centres undefined) | -12% | -2% | 1% | · | 20 | 3%
Cc1ccc(NC(=S)Nc2cccc3cnccc23)cc1C | -24% | -5% | ? | ? | -27 | ?
SMILES | Vaccinia mCherry | Vaccinia Venus | Sm TGR inh | FMDV antiviral | HCMV inh | HCV inh
O=C(O)c1ccn2c(C(=O)c3ccc(Cl)cc3)c(-c3ccccc3)cc2c1 | i | 4% | 5% | -22% | -6 | 16%
Cc1noc(C)c1C(=O)N1CCC[C@@]2(CCN(Cc3ccccc3)C2)C1 | · | · | · | -10% | · | ·
CCC(C)[C@H]1CN=C(N)N1CCCc1cc(OC)c(OC)c(OC)c1 (some centres undefined) | i | 1% | 7% | -4% | -25 | 9%
Cc1cc(C)c(C)c(OCC(=O)O/N=C(\N)c2ccccn2)c1 | · | -18% | 0% | -5% | -10 | 10µM*
O=C(Cn1ncc2c3ccccc3n(Cc3ccccc3)c2c1=O)NCCc1ccc(Cl)cc1 | ? | ? | -1% | -25% | -69* | ·
O=C(CCl)N1c2ccccc2OCC1c1ccccc1 (centres undefined) | i | -7% | 3.2µM* | 18µM* | -62* | 10%
COCc1c(C(=O)OCc2nnc(-c3ccc([N+](=O)[O-])cc3)o2)oc2ccccc12 | i | 3% | · | -7% | 3 | 16%
S=C(NCC1CCCCC1)Nc1ccc(Oc2ccccc2)cc1 | -10% | -9% | -11% | 8% | ? | ?
Cc1ccc(NC(=O)CSCC(=O)N(C)CC(=O)Nc2c(C)cccc2C)cc1 | i | -18% | · | -9% | -2 | ·
COc1cccc(CNC(=O)COC(=O)c2nc(Cl)c(Cl)c(Cl)c2Cl)c1 | ? | ? | 3.2µM* | ? | 0 | ?
CC/C(=N/Nc1ccccc1Cl)c1cnnc(-c2ccccc2)n1 | · | · | 1% | 15% | -30 | ?
CCC(=O)N1N=C(c2ccc(Cl)cc2)CC1c1ccco1 (centres undefined) | -28% | -15% | -6% | -12% | -4 | -26%
CC(C)OCCc1cccc[n+]1[O-] | 1% | 1% | · | -18% | · | ·
COc1ccc(S(=O)(=O)NC(C)C(=O)NCc2ccncc2)cc1OC (centres undefined) | -2% | -3% | -2% | -2% | 17 | -1%
COc1ccc(CNC(=O)c2cccc(N3CCCS3(=O)=O)c2)cc1OC | -22%[7.34 µM] | -27%[7.34 µM] | 4% | ? | -85* | ·
COc1ccc(C[C@H]2CN3C(=NC[C@@H]3Cc3ccc(O)cc3)N2C[C@H](C)NC(=O)c2ccc(C)c(Br)c2)cc1 | ? | 13µM* | 40µM* | -18% | · | ?
Clc1cc(NCc2cccs2)ccc1N1CCOCC1 | -11% | -7% | 45µM* | 20% | 122 | 22%
Cc1ccccc1SCC(=O)OCC(=O)N(C)c1c(N)n(Cc2ccccc2)c(=O)[nH]c1=O | i | -17% | 0% | -12% | 4 | 1%
Cc1cccc(C(=O)NCC(=O)OCC(=O)c2cc(C)n(CC3CCCO3)c2C)c1 (centres undefined) | -11% | -5% | -1% | 3% | 50 | 2%
COc1cccc(NC(=O)c2ccc3c(O)c(S(=O)(=O)c4ccccc4)c(=O)[nH]c3c2)c1 | -13% | -5% | -10% | -16% | -63* | 12%
O=C(c1ccccc1)C(CN1CCCC1)c1ccccc1 (centres undefined) | ? | 16µM* | 45µM* | 3.5µM* | -103* | ?

Screening results (PubChem)
